# Laboratory results as given in PubChem BioAssay.
# Records with an inconclusive call do not appear. For part of these data: Measured potencies and affinities stand elsewhere. Calls of active or inactive are those of the source. Unless noted, the rule behind the calls is not given here. Numbered stars: 1 amine (or outer) side, 2 acyl side, 3 side chain; on linkers, the order of the positions; unused ones are H or OH. Bridge positions count the residues as written; N and C are the ends. Square brackets hold non-standard residues; d marks the D form. Peptide text beside a SMILES is read from it. I, II: the chains in the order shown. Actinocin(9to1) = Cc1c2oc3c(C)ccc(C(=O)[*:1])c3nc-2c(C(=O)[*:2])c(N)c1=O; NMeV = CN[CH](C(=O)O)C(C)C; Sar = CNCC(=O)O
# Columns and labels:
# [1] = compounds altering viability of human ES cells (AID 493140); conditions: human embryonic stem cell survival screen; stronger effect = higher value;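 note: cells exposed to compounds for four days before counting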
# [2] = viability loss in pontine glioma line – cell-based, JHH-DIPG-1, MIPE4.0, CellTiter-Glo, qHTS, dose response (AID 1347062; cut-off not given, nearly all actives have AC50 up to about 27 µM;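 for AC50: cells exposed to compound for two days before readout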); conditions: JHH-DIPG-1 viability, CellTiter-Glo ATP luminescence
# [3] = viability loss in pontine glioma line – cell-based, SU-DIPG-IV, MIPE4.0, CellTiter-Glo, qHTS, dose response (AID 1347063; cut-off not given, nearly all actives have AC50 up to about 30 µM;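 note: compound exposure lasted 48 hours before the viability readout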); conditions: CellTiter-Glo ATP luminescence
# [4] = growth inhibition of DIPG cells – cell-based, MIPE4.0 library, CellTiter-Glo luminescence, qHTS (AID 1347066; cut-off not given, nearly all actives have AC50 up to about 30 µM;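 note: cells exposed to compound for 48 hours before readout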); conditions: SU-DIPG-VI viability, CellTiter-Glo ATP luminescence
# [5] = chitosan synthesis blockers in C. neoformans – flow cytometry, Cibacron Brilliant Red staining (AID 1347148); conditions: Cryptococcus neoformans chitosan, stronger effect = lower value; at 10 µM unless noted;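 note: compound exposure lasted three days at 37 degrees C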
# [6] = viability loss in pontine glioma line – cell-based, SU-DIPG-XIII, MIPE5.0, CellTiter-Glo, qHTS, dose response (AID 1347064; cut-off not given, nearly all actives have AC50 up to about 23 µM;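 for AC50: cells exposed to compound for 48 hours before the viability read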); conditions: CellTiter-Glo ATP luminescence
# [7] = target: NAD(+) hydrolase SARM1 (Homo sapiens) (UniProt Q6SZW1); assay: blocking NAD cleavage by SARM1 SAM-TIR – cell lysate, NAD-Glo luminescence (AID 1508614;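 active = compound whose remaining NAD level is above about 45 nM, limit read from the data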;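 note: higher remaining NAD means stronger inhibition of SARM1 NADase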); conditions: SAM-TIR HEK293T lysate NADase, at 1 µM, stronger effect = higher value
# [8] = target: Mitogen-activated protein kinase 7 (Homo sapiens) (UniProt Q13164); assay: Gal4-ERK5 driven luciferase induction – cell-based, HTS, primary screen (AID 1508626;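 active = luciferase signal above three times the same-plate solvent-only control wells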;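 note: luciferase driven by Gal4-ERK5 fusion binding five Gal4 sites before minimal TATA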); conditions: HeLa Gal4-ERK5 transactivation, 18 h, at 5 µM, stronger effect = higher value
# [9] = compounds altering circadian rhythm period length – cell-based, LOPAC library, luminescence reporter (AID 2774); conditions: circadian reporter cells, at 7 µM, actives lie on both sides;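 note: values are relative to mean of DMSO wells on each plate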
# [10] = test system: Hepatitis C virus NS3 helicase; assay: blockers of NS3h binding to ssDNA – biochemical, fluorescence polarization, LOPAC1280 library, primary screen (AID 687035; in the data active = inhibition above about 37%); conditions: Purified HCV NS3 helicase, Cy5-dT15 ssDNA binding fluorescence polarization; stronger effect = higher value; concentration not given here
# [11] = compounds altering Cy5-DNA-NS3h complex signal – biochemical, LOPAC1280, artefact control for HCV NS3 helicase inhibitor project (AID 687037); conditions: Cy5-DNA-NS3h complex fluorescence interference counterscreen
# [12] = blockers of cellular phospholipid synthesis – cell-based, LOPAC library, screen 4, primary screen (AID 1347384); conditions: animal cells, phospholipid biosynthesis inhibition screen; at 10 µM
# [13] = viability loss in pontine glioma line – cell-based, SU-DIPG-XIII, MIPE4.0, CellTiter-Glo, qHTS, dose response (AID 1347061; cut-off not given, nearly all actives have AC50 up to about 37 µM;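 note: cells exposed to compound for 48 hours before readout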); conditions: CellTiter-Glo ATP luminescence
# [14] = compounds altering HSF1 focus formation in cells – imaging, Selleck Cancer Library (AID 1347162; in the data active = plate-normalised HSF1 focus index below about 0.46); conditions: human cells, HSF1 nuclear foci imaging, at 10 µM; SSMD: measured here: HSF1 foci SSMD mean; cell count: measured here: cell number; plate-normalised HSF1 focus index: stronger effect = lower value
# [15] = target: ATP-dependent translocase ABCB1 (Homo sapiens) (UniProt P08183); assay: P-glycoprotein substrate transport blockade – cell-based (AID 377; in the data active = fluorescence slope change above about 50%); conditions: MDR1-expressing cells, fluorescent substrate accumulation slope; stronger effect = higher value; concentration not given here
# [16] = EMT-state selective cytotoxicity in co-culture – imaging, PC-3E GFP, TEM4-18 mCherry, primary screen (AID 1345086;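 active = compounds killing one labelled cell type while sparing the other, by normalised counts and ratio limits, not self-fluorescent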;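 note: cells exposed to compound for 72 h before imaging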;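 for red/green cell ratio (normalised): normalised mesenchymal count divided by normalised epithelial count so high means epithelial killing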); conditions: PC-3E GFP / TEM4-18 mCherry co-culture, imaging cell counts, at 1 µM
# [17] = test system: Aerobactin synthetase IucA (Klebsiella pneumoniae); assay: inhibition of K. pneumoniae IucA enzyme – biochemical, Tocris library, absorbance (AID 1345561); conditions: purified IucA enzyme assay, absorbance (OD) read-out; stronger effect = lower value;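 tested at 8 µM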;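 note: 100% = enzyme without compound and 0% = no enzyme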
# [18] = blockers of polyQ-driven CASP3 activation – cell-based (AID 1583); conditions: polyglutamine-induced caspase-3 activation, cell assay; stronger effect = higher value;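 tested at 10 µM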
# [19] = yeast 75Q aggregation reduction – 75Q-TubU reporter (AID 1593); conditions: Yeast 75Q polyglutamine aggregation reporter
# [20] = restoration of touch response, mutant HTT neurons – whole organism, C. elegans mechanosensory neurons, N-terminal huntingtin (AID 1599); conditions: C. elegans polyQ-huntingtin mechanosensory neurons, stronger effect = higher value
# NAD(+) hydrolase SARM1 (Homo sapiens), sequence (Q6SZW1 whole entry, looked up, the tested form may be a part): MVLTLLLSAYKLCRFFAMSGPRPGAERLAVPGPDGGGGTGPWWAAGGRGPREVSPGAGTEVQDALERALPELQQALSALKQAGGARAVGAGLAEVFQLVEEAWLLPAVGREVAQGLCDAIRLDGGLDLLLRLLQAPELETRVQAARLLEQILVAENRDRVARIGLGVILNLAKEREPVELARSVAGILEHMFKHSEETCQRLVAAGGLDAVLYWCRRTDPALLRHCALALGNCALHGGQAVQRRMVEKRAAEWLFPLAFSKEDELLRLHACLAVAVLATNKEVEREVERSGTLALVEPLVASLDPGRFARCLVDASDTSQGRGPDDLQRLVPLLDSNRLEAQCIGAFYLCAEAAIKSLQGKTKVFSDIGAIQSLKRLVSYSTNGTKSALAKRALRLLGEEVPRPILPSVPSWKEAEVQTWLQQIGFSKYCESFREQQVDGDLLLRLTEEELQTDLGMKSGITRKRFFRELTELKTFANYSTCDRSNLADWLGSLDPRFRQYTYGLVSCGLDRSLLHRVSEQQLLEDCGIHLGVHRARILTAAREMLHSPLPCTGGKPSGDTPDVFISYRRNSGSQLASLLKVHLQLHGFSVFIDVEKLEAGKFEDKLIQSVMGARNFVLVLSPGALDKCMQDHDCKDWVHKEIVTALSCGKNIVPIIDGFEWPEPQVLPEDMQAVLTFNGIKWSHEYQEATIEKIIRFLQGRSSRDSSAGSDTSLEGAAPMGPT
# ATP-dependent translocase ABCB1 (Homo sapiens), sequence (P08183 whole entry, looked up): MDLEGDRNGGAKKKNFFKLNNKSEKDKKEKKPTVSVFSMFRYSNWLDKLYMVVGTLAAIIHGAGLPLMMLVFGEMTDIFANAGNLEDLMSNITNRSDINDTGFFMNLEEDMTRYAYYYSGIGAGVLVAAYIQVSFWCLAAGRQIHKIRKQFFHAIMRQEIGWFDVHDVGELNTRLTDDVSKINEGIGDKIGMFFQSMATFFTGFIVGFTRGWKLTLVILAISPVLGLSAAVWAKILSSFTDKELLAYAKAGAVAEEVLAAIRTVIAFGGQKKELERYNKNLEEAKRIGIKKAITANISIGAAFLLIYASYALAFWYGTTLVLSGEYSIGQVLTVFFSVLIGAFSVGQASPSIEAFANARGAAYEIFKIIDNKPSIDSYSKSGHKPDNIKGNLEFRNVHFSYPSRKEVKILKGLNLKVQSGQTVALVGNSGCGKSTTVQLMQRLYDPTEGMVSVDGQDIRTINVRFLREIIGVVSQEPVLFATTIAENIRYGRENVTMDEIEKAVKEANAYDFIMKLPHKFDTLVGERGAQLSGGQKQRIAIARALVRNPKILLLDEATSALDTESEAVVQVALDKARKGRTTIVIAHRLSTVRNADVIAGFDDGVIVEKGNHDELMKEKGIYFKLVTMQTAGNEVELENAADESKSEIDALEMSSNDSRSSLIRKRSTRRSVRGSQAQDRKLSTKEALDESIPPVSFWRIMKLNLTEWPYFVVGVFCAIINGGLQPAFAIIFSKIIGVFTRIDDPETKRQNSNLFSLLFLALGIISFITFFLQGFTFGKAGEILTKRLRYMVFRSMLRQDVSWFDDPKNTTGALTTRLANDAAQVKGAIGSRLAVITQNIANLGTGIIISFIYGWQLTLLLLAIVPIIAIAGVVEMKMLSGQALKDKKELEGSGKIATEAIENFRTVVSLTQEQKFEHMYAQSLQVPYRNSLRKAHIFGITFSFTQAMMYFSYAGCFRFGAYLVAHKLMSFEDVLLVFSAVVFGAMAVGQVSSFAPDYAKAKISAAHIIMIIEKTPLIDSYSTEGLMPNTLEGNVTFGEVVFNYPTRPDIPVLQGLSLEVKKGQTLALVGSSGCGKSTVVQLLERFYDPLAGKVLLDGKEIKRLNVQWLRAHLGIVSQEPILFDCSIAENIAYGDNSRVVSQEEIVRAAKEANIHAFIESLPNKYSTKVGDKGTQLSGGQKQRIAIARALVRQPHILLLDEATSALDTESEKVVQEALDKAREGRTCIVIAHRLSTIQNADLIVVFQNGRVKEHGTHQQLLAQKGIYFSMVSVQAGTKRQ
# Mitogen-activated protein kinase 7 (Homo sapiens), sequence (Q13164 whole entry, looked up, the tested form may be a part): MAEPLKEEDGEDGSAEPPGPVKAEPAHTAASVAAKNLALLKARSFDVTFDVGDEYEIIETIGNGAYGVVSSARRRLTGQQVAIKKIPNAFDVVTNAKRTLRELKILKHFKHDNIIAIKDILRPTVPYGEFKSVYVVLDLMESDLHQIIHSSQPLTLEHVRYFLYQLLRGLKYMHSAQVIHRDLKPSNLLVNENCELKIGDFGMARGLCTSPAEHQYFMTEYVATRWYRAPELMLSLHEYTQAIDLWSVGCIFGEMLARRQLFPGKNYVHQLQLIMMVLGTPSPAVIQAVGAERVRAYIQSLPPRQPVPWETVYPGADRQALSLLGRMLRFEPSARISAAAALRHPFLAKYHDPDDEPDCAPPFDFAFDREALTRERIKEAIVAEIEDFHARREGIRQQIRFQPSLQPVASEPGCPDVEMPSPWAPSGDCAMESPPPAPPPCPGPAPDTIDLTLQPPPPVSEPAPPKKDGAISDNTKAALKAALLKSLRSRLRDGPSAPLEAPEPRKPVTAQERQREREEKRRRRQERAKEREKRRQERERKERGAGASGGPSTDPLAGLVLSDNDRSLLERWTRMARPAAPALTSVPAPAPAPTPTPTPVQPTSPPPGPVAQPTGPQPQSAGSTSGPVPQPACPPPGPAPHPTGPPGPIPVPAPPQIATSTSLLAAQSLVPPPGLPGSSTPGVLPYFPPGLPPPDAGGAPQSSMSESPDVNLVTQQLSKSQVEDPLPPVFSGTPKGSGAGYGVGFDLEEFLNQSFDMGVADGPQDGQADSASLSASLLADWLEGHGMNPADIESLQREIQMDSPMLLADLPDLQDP
compound,measurement,setting,value
O=C1C(c2c(O)[nH]c3ccccc23)=Nc2ccccc21,survival,[1],88 (inactive)
same,outcome,[2],inactive
same,AC50,[3],13.2 µM (active)
same,outcome,[4],inactive
same,fold fluorescence,[5],3.17 [at 190.6 µM] (inactive)
CC1CNc2c(cccc2S(=O)(=O)N[C@@H](CCCN=C(N)N)C(=O)N2CC[C@@H](C)C[C@@H]2C(=O)O)C1 (some centres not stated),outcome,[6],inactive
same,outcome,[4],inactive
CN1[C@@H]2CC[C@H]1CC(OC(=O)C(CO)c1ccccc1)C2 (some centres not stated),remaining NAD,[7],10 nM (inactive)
same,luciferase signal,[8],44 AU (inactive)
Nc1ccn([C@@H]2CS[C@H](CO)O2)c(=O)n1,outcome,[6],inactive
same,remaining NAD,[7],10 nM (inactive)
CC(C)(C)NC(=O)[C@@H]1C[C@@H]2CCCC[C@@H]2CN1C[C@@H](O)[C@H](Cc1ccccc1)NC(=O)[C@H](CC(N)=O)NC(=O)c1ccc2ccccc2n1,survival,[1],25.4 (inactive)
O=C(O)C[C@H](O)C[C@H](O)/C=C/c1c(C2CC2)nc2ccccc2c1-c1ccc(F)cc1,outcome,[4],inactive
same,remaining NAD,[7],10 nM (inactive)
CC(C)c1ccc2c(c1)c(SC(C)(C)C)c(CC(C)(C)C(=O)O)n2Cc1ccc(Cl)cc1,period change,[9],0.025 h (inactive)
same,inhibition,[10],0% (inactive)
same,fluorescence ratio (interference),[11],0.9 (inactive)
same,outcome,[2],inactive
same,outcome,[12],inactive
COC(=O)Nc1nc2ccc(C(=O)c3ccc(F)cc3)cc2[nH]1,outcome,[13],inactive
same,outcome,[4],inactive
CC(N)(Cc1ccc(O)c(O)c1)C(=O)O (configuration not stated),period change,[9],-0.1 h (inactive)
same,inhibition,[10],0% (inactive)
same,fluorescence ratio (interference),[11],1 (inactive)
same,outcome,[12],inactive
Nc1nc(Cl)nc2c1ncn2[C@H]1C[C@H](O)[C@@H](CO)O1,outcome,[13],inactive
same,SSMD,[14],-4.5
same,cell count,[14],6930
same,plate-normalised HSF1 focus index,[14],0.776 (inactive)
COc1cc(C)c(/C=C/C(C)=C/C=C/C(C)=C/C(=O)O)c(C)c1C,outcome,[2],inactive
COc1cc(C[C@@H](CO)[C@H](CO)Cc2ccc(O)c(OC)c2)ccc1O,outcome,[6],inactive
O=C1c2c(O)cc(O)cc2O[C@H](c2ccc(O)c(O)c2)[C@H]1O,outcome,[2],inactive
same,outcome,[4],inactive
"Cc1c2oc3c(C)ccc(C(=O)NC4C(=O)NC(C(C)C)C(=O)N5CCCC5C(=O)N(C)CC(=O)N(C)C(C(C)C)C(=O)OC4C)c3nc-2c(C(=O)NC2C(=O)NC(C(C)C)C(=O)N3CCCC3C(=O)N(C)CC(=O)N(C)C(C(C)C)C(=O)OC2C)c(N)c1=O (configuration not stated) (I: TVP[Sar][NMeV] / II: TVP[Sar][NMeV]; ester I:1-I:C, II:1-II:C; linker I:N-II:N via Actinocin(9to1); configuration not given here)",outcome,[13],inactive
same,outcome,[2],inactive
same,outcome,[3],inactive
same,AC50,[6],0.00362 µM (active)
same,outcome,[4],inactive
O=C(O)COCCN1CCN([C@H](c2ccccc2)c2ccc(Cl)cc2)CC1,remaining NAD,[7],10 nM (inactive)
CCC[C@@H]1C[C@@H](C(=O)N[C@H]([C@@H](C)O)[C@H]2O[C@H](SC)[C@H](O)[C@@H](O)C2O)N(C)C1 (some centres not stated),fluorescence slope change,[15],65% (active)
C[n+]1ccccc1C=NO,red/green cell ratio (normalised),"[16]; actives lie on both sides, counts scaled to control wells, 1 = unselective",1.01 (inactive)
same,normalised cell number,[16]; measured here: epithelial PC-3E GFP cell survival,1
same,normalised cell number,[16]; measured here: mesenchymal TEM4-18 mCherry cell survival,1.02
C=C1/C(=C\C=C2/CCC[C@]3(C)[C@@H]([C@H](C)/C=C/[C@@H](O)C4CC4)CC[C@@H]23)C[C@@H](O)C[C@@H]1O,remaining activity,[17],98% (inactive)
CCN(CC)C(=O)[C@]1(c2ccccc2)C[C@@H]1CN,remaining NAD,[7],10 nM (inactive)
C=C1/C(=C\C=C2/CCC[C@]3(C)[C@@H]([C@H](C)CCCC(C)(C)O)CC[C@@H]23)C[C@@H](O)C[C@@H]1O,survival,[1],89.6 (inactive)
same,AC50,[2],2.35 µM (active)
same,AC50,[3],3.32 µM (active)
same,outcome,[6],inactive
same,AC50,[4],16.6 µM (active)
CN1C2CCC1CC(OC(c1ccccc1)c1ccccc1)C2 (configuration not stated),inhibition,[18],-6.22%
same,score,[19],1.2
same,rescue above control,[20],-5.92
same,period change,[9],0.035 h (inactive)
same,inhibition,[10],-5% (inactive)
same,fluorescence ratio (interference),[11],1 (inactive)
same,outcome,[12],inactive
